Results taken from PubChem BioAssay (Tox21).
Records with an inconclusive call do not appear. Entries that show only a call come without a potency. Activity calls are given as the source filed them. Unless noted, the call rests on the fitted dose curve.

assay: qHTS assay to identify small molecule agonists of the hypoxia (HIF-1) signaling pathway (AID 1224846; active means well fitted activation curve with a large enough effect in the signal ratio in the repeat runs, not every such curve was filed as active; the % refers to the signal ratio); conditions: HRE-bla ME-180 cells, beta-lactamase ratio, 17 h; series mostly up to 76.8 µM
Summary of the method: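 Agonist mode reporter screen. ME-180 cells stably expressing bla under HRE control received test compounds in DMSO for 17 hrs (37C, 5% CO2), and beta-lactamase activity was then detected with the CCF4-AM FRET substrate.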

Row | SMILES | Potency
1 | CCOc1ccc(N)c([N+](=O)[O-])c1 | inactive
2 | CCc1c(C(=O)NN2CCCCC2)nn(-c2ccc(Cl)cc2Cl)c1-c1ccc(Br)cc1 | inactive
3 | CCCCc1nc2cccnc2n1Cc1ccc(-c2ccccc2-c2nnn[nH]2)cc1 | inactive
4 | OCCN1CCN(CCCN2c3ccccc3C=Cc3ccccc32)CC1 | inactive
5 | COc1ccc(C(=O)Nc2nc3ccccc3c(NCc3ccccc3)c2C#N)cc1 | inactive
6 | CCCCC/C=C\C/C=C\CCCCCCCC(=O)NC(C)c1ccccc1 (configuration not stated) | inactive
7 | Cc1c(N)cccc1[N+](=O)[O-] | inactive
8 | CCCCCCCCCCCCCCCCOS(=O)(=O)O | inactive
9 | CCOC(=O)COC(=O)c1cc(Oc2ccc(C(F)(F)F)cc2Cl)ccc1[N+](=O)[O-] | inactive
10 | CC(C)OC(=O)C(C)N(C(=O)c1ccccc1)c1ccc(F)c(Cl)c1 (configuration not stated) | inactive
11 | CCCCC(CC)CN1C(=O)C2C3C=CC(C3)C2C1=O (configuration not stated) | inactive
12 | CCCOC(C(=O)OC1CCN(C)CC1)(c1ccccc1)c1ccccc1 | inactive
13 | CCOC(=O)C1=C[C@]2(CC)CCCN3CCc4c(n1c1ccccc41)[C@@H]32 | inactive
14 | COc1cc2nc(N(C)CCCNC(=O)C3CCCO3)nc(N)c2cc1OC (configuration not stated) | inactive
15 | Cn1c(=O)cc(Oc2ccc(F)cc2F)c2cnc(NCC(C)(C)O)nc21 | inactive
16 | CCCCC1=NC2(CCCC2)C(=O)N1Cc1ccc(-c2ccccc2-c2nn[nH]n2)cc1 | inactive
17 | CN(C)C(=O)NC1(c2ccccc2)CCN(CC[C@@]2(c3ccc(F)c(F)c3)CN(C(=O)c3ccccc3)CCO2)CC1 | inactive
18 | CN1CCC(N(Cc2cccs2)c2ccccc2)CC1 | inactive
19 | COc1ccc(C(=O)c2ccc(OC)cc2O)c(O)c1 | inactive
20 | CNCCCCOc1ccccc1Cc1ccccc1 | inactive
21 | O=C1OC(CN2CCOCC2)CN1/N=C/c1ccc([N+](=O)[O-])o1 (configuration not stated) | inactive

assay: qHTS assay to identify small molecule agonists of H2AX - cell viability counter screen (AID 1224847); conditions: CHO-K1 viability, CellTiter-Glo luminescence, 3 h; series mostly up to 154 µM; further: nearly all actives have a fitted effect of over 30% in size; further: potency means the concentration at half of the fitted maximal effect
Summary of the method: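 After overnight plating of 1000 CHO-K1 cells per well, a 15-concentration compound series was applied for 3 hr at 37C. Luminescence from CellTiter-Glo, read following 30 min at room temperature, reflected cell viability.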

Row | SMILES | Potency
22 | CCOc1ccc(N)c([N+](=O)[O-])c1 | inactive
23 | CN1CCC(=C2c3ccccc3Sc3ccccc32)CC1 | inactive
24 | CCc1c(C(=O)NN2CCCCC2)nn(-c2ccc(Cl)cc2Cl)c1-c1ccc(Br)cc1 | inactive
25 | CCCCc1nc2cccnc2n1Cc1ccc(-c2ccccc2-c2nnn[nH]2)cc1 | inactive
26 | OCCN1CCN(CCCN2c3ccccc3C=Cc3ccccc32)CC1 | inactive
27 | CC(=O)c1ccc2c(c1)N(CCCN(C)C)c1ccccc1S2 | inactive
28 | COc1ccc(C(=O)Nc2nc3ccccc3c(NCc3ccccc3)c2C#N)cc1 | inactive
29 | CCCCC/C=C\C/C=C\CCCCCCCC(=O)NC(C)c1ccccc1 (configuration not stated) | inactive
30 | Cc1c(N)cccc1[N+](=O)[O-] | inactive
31 | CCCCCCCCCCCCCCOS(=O)(=O)O | inactive
32 | CC(C)OC(=O)C(C)N(C(=O)c1ccccc1)c1ccc(F)c(Cl)c1 (configuration not stated) | 56.6 µM (active)
33 | CNCCCN1c2ccccc2CCc2ccccc21 | inactive
34 | C=CC(=O)OCCOc1ccccc1 | inactive
35 | CCCOC(C(=O)OC1CCN(C)CC1)(c1ccccc1)c1ccccc1 | inactive
36 | CCOC(=O)C1=C[C@]2(CC)CCCN3CCc4c(n1c1ccccc41)[C@@H]32 | inactive
37 | COc1cc2nc(N(C)CCCNC(=O)C3CCCO3)nc(N)c2cc1OC (configuration not stated) | inactive
38 | Clc1ccc(Cn2c(CN3CCCC3)nc3ccccc32)cc1 | inactive
39 | CCCCC1=NC2(CCCC2)C(=O)N1Cc1ccc(-c2ccccc2-c2nn[nH]n2)cc1 | inactive
40 | CN(C)C(=O)NC1(c2ccccc2)CCN(CC[C@@]2(c3ccc(F)c(F)c3)CN(C(=O)c3ccccc3)CCO2)CC1 | inactive
41 | CN1CCC(N(Cc2cccs2)c2ccccc2)CC1 | inactive
42 | CCN(CC)CCOC(=O)C(Cc1cccc2ccccc12)CC1CCCO1 (configuration not stated) | inactive
43 | CN(C)CCCN1c2ccccc2Sc2ccccc21 | inactive
44 | CN(C)c1ccc(C(c2ccccc2)c2ccc(N(C)C)cc2)cc1 | inactive
45 | O=C1OC(CN2CCOCC2)CN1/N=C/c1ccc([N+](=O)[O-])o1 (configuration not stated) | inactive

assay: qHTS assay to identify small molecule antagonists of the estrogen related receptor (ERR) signaling pathway from Tox21 library (AID 1224848; active means well fitted inhibition curve with a large enough effect in the repeat runs; further: nearly all actives have a fitted effect of over 50% in size; further: potency means the concentration at half of the fitted maximal effect); conditions: ERR reporter cell line, luciferase antagonist mode, 18 h; series mostly up to 92.4 µM
Summary of the method: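 Tox21 10K compounds in DMSO tested for ERR pathway antagonism in NTP's ERR cell line; 18 h, 37 C exposure; ONE-Glo luminescence.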

Row | SMILES | Potency
46 | CCOc1ccc(N)c([N+](=O)[O-])c1 | inactive
47 | CN1CCC(=C2c3ccccc3Sc3ccccc32)CC1 | inactive
48 | CCc1c(C(=O)NN2CCCCC2)nn(-c2ccc(Cl)cc2Cl)c1-c1ccc(Br)cc1 | 1.22 µM (active)
49 | COc1ccc(C(=O)Nc2nc3ccccc3c(NCc3ccccc3)c2C#N)cc1 | inactive
50 | CCCCC/C=C\C/C=C\CCCCCCCC(=O)NC(C)c1ccccc1 (configuration not stated) | 18.8 µM (active)
51 | Cc1c(N)cccc1[N+](=O)[O-] | inactive
52 | CC(C)OC(=O)C(C)N(C(=O)c1ccccc1)c1ccc(F)c(Cl)c1 (configuration not stated) | 17.2 µM (active)
53 | CCCCC(CC)CN1C(=O)C2C3C=CC(C3)C2C1=O (configuration not stated) | 54.5 µM (active)
54 | COC(=O)C1=C(C)NC(COC(N)=O)=C(C(=O)OC(C)C)C1c1cccc(Cl)c1Cl (configuration not stated) | 26.6 µM (active)
55 | C=CC(=O)OCCOc1ccccc1 | inactive
56 | COc1cc2nc(N(C)CCCNC(=O)C3CCCO3)nc(N)c2cc1OC (configuration not stated) | 9.44 µM (active)
57 | Cn1c(=O)cc(Oc2ccc(F)cc2F)c2cnc(NCC(C)(C)O)nc21 | 30.6 µM (active)
58 | CN1CCC(N(Cc2cccs2)c2ccccc2)CC1 | inactive
59 | CCOC(=O)NCCOc1ccc(Oc2ccccc2)cc1 | 19.3 µM (active)
60 | CN(C)CCCN1c2ccccc2Sc2ccccc21 | inactive
61 | CN(C)c1ccc(C(c2ccccc2)c2ccc(N(C)C)cc2)cc1 | 34.4 µM (active)
62 | COc1ccc(C(=O)c2ccc(OC)cc2O)c(O)c1 | inactive
